Screening data from PubChem BioAssay.
An excerpt weighted towards active compounds, which were near 3.1% of everything screened.
EPAC1 agonist: Validation qHTS for agonist of cAMP-regulated guanine nucleotide exchange factor 3 (EPAC1); EPAC1 Rap1b BODIPY-GDP exchange, fluorescence; 16,000 compounds, 1% hits; AID 1645883, 2021; Potency, µM, actives largely listed as activators; note: nearly all actives have a fitted effect of over 70% in size
EPAC2 antag: Validation qHTS for antagonist of cAMP-regulated guanine nucleotide exchange factor 4 (EPAC2). Potency, µM (titrated, usually from 112 µM), hits mostly inhibitors. 16,000 compounds, 1.7% hits. Rap guanine nucleotide exchange factor 4 (Homo sapiens), Q8WZA2. EPAC2 Rap1B BODIPY-GDP exchange, fluorescence; note: nearly all actives have a fitted effect of over 40% in size
Target sequence (Q8WZA2 whole entry, looked up): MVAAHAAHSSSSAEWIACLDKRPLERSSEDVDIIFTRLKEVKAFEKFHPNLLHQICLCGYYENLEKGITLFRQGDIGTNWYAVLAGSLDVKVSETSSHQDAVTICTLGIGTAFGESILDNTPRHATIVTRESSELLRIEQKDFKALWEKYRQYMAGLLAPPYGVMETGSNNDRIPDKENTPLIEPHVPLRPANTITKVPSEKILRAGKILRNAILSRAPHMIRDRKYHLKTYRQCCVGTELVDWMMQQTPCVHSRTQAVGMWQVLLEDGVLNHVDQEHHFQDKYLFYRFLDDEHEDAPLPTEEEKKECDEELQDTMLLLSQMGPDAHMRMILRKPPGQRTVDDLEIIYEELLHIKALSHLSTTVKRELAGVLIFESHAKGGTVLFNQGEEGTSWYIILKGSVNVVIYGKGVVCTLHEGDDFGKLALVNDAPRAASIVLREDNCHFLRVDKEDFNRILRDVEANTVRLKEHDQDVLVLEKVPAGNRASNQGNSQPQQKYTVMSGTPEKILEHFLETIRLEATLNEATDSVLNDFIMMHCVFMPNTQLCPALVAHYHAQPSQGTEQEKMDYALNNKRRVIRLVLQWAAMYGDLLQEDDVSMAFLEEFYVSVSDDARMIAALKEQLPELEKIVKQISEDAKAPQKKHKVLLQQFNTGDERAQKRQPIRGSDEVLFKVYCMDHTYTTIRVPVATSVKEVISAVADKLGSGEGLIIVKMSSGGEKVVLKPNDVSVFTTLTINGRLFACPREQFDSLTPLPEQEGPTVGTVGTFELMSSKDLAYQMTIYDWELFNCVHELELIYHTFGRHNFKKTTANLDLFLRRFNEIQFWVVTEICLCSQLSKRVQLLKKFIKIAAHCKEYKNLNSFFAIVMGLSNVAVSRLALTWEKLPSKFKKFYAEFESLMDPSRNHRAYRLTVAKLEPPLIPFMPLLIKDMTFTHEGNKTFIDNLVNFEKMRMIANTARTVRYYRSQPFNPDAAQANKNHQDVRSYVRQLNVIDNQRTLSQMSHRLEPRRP
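Fluorescent exchange read-out: 100 nM EPAC2 with 250 nM RAP1B–BODIPY-GDP and 50 uM GDP; BODIPY-GDP release lowers fluorescence. Read at 480/540 nm every 5 min for 30 min at room temperature; normalized to 6.5 mM cAMP.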
Each line names hits and unclear results; the compound was inactive in the other large screens; ! = not confirmed by another sample. Calls come from the whole dose curve; as a rule, active = well fitted curve in the direction sought with a large enough effect; inconclusive = small, poorly fitted or top-dose-only effect, or another doubt; inactive = no such curve, though single readings can be large; an effect the other way counts as inactive or inconclusive.

Cc1nc(C)c(C(=O)NCc2nc(-c3cccc(NC(=O)c4ccccn4)c3)oc2C)s1	none
COc1ccc(C(=O)NCC2Cc3cccc(-c4cncnc4)c3O2)c(OC)c1OC (stereo not drawn)	none
Cc1sc(N)c(C(=O)c2cccc(C(F)(F)F)c2)c1C	EPAC2 antag 56µM
CO/N=C(\C(=O)N[C@@H]1C(=O)N2C(C(=O)O)=C(CSC(=O)c3ccco3)CS[C@H]12)c1csc(N)n1	none
Oc1ccc(Cl)cc1Sc1cc(Cl)ccc1O	EPAC2 antag 50µM
CC[C@@]1(O)C(=O)OCc2c1cc1n(c2=O)Cc2cc3c(CN(C)C)c(O)ccc3nc2-1	EPAC1 agonist 112µM
Cc1cnc(SCc2ccccn2)nc1C1CCCN(C(=O)c2ccc3c(c2)OCO3)C1 (stereo not drawn)	none
CN(C)c1ccc(/C=C/c2c(Cl)cnc3ccccc23)cc1	EPAC1 agonist 100µM
CN(Cc1ccco1)c1ncnc2ccc(-c3cccnc3)cc12	none
O=c1c(-c2cc(F)cc(F)c2)nc2cncnc2n1Cc1ccccc1Cl	EPAC1 agonist inconclusive
CC(=O)OCC(=O)[C@@]1(O)[C@H](C)C[C@H]2[C@@H]3C[C@H](F)C4=CC(=O)C=C[C@]4(C)[C@H]3[C@@H](O)C[C@@]21C	none
CCC(=O)O[C@H]1[C@H](O[C@@H]2[C@@H](C)[C@H](O[C@H]3C[C@@](C)(OC)[C@@H](O)[C@H](C)O3)[C@@H](C)C(=O)O[C@H](CC)[C@@](C)(O)[C@H](O)[C@@H](C)C(=O)[C@H](C)C[C@@]2(C)O)O[C@H](C)C[C@@H]1N(C)C	EPAC2 antag 32µM
CCCCCCCCCCC/C=C\C(C)(C)/C=C\CCCC(=O)O	EPAC2 antag 35µM!
O=C[C@H](O)[C@@H](O)[C@H](O[C@H]1O[C@H](CO)[C@@H](O[C@H]2O[C@H](CO)[C@@H](O)[C@H](O)[C@H]2O)[C@H](O)[C@H]1O)[C@H](O)CO	none
COc1cc(=O)n2c(c1C(=O)NC(C)c1ccco1)CCN(C(=O)c1cccc(C)c1C)CC2 (stereo not drawn)	none
Cc1oc(-c2ccccc2NC(=O)C2CCC2)nc1CNC(=O)c1cccc(C(F)(F)F)c1	none
CC(C)[C@@H]1CC[C@@H](C)C[C@H]1OC(=O)c1ccccc1O	none
CO[C@H]1C[C@H](O[C@H]2[C@H](C)O[C@@H](O[C@@H]3/C(C)=C/C[C@@H]4C[C@@H](C[C@]5(C=C[C@H](C)[C@@H](C6CCCCC6)O5)O4)OC(=O)[C@@H]4C=C(C)[C@@H](O)[C@H]5OC/C(=C\C=C\[C@@H]3C)[C@]54O)C[C@@H]2OC)O[C@@H](C)[C@@H]1O	none
COc1ccc(CNc2ncncc2-c2cccnc2)c(OC)c1	none
CCCCCCCC/C=C\C/C=C\C/C=C\CCCC(=O)NCCO	none
COc1ccc(S[C@@H](CCN2CC[C@H](C)CCC2=O)c2ccccc2)cc1	EPAC2 antag inconclusive
CO[C@@H]1[C@@H](O[C@@H]2O[C@H](C)[C@@H](O[C@H]3C[C@@](C)(O)[C@@H](OC(=O)CC(C)C)[C@H](C)O3)[C@H](N(C)C)[C@H]2O)[C@@H](CC=O)C[C@@H](C)[C@@H](O)/C=C/C=C/C[C@@H](C)OC(=O)C[C@H]1O	none
COc1ccc2[nH]cc(CCNc3ccnc(-c4ccc(N(C)C)cc4)n3)c2c1	EPAC1 agonist inconclusive
O=c1c(-c2ccc(F)c(F)c2)nc2cncnc2n1Cc1ccccc1Cl	EPAC1 agonist 100µM, EPAC2 antag inconclusive
CCCCCCC/C=C\CCCCCCCCC(=O)O	EPAC2 antag 28µM
COc1ccc(Oc2ncc3nc(-c4cc(F)cc(F)c4)c(=O)n(CCC#N)c3n2)cc1	none
CN(Cc1ccco1)c1ncnc2ccc(-c3ccccc3Cl)cc12	EPAC1 agonist inconclusive, EPAC2 antag 40µM
COC(=O)C1=C(C)NC(C)=C(C(=O)OCCCN2CCC(c3ccccc3)(c3ccccc3)CC2)C1c1cccc([N+](=O)[O-])c1 (stereo not drawn)	EPAC1 agonist 112µM!
NC[C@@H]1CC[C@@H](N)[C@@H](O[C@H]2[C@H](O)[C@@H](O[C@H]3O[C@H](CO)[C@@H](O)[C@H](N)[C@H]3O)[C@H](N)C[C@@H]2N)O1	EPAC1 agonist inconclusive
CC(C)C[C@H](NC(=O)[C@@H](COC(C)(C)C)NC(=O)[C@H](Cc1ccc(O)cc1)NC(=O)[C@H](CO)NC(=O)[C@H](Cc1c[nH]c2ccccc12)NC(=O)[C@H](Cc1cnc[nH]1)NC(=O)[C@@H]1CCC(=O)N1)C(=O)N[C@@H](CCCN=C(N)N)C(=O)N1CCC[C@H]1C(=O)NNC(N)=O	none
CC[C@@]1(O)C(=O)OCc2c1cc1n(c2=O)Cc2cc3c([N+](=O)[O-])cccc3nc2-1	none
C[C@@H]1CCC(=O)N(CC[C@H](Oc2ccccc2)c2ccccc2)CC1	EPAC2 antag 79.4µM
COc1ccccc1C(=O)N(Cc1cc2cc3c(cc2nc1N(C)C)OCO3)CC1CCCO1 (stereo not drawn)	EPAC2 antag inconclusive
Cc1cc(-c2ccc(N=Nc3c(S(=O)(=O)O)cc4cc(S(=O)(=O)O)cc(N)c4c3O)c(C)c2)ccc1N=Nc1c(S(=O)(=O)O)cc2cc(S(=O)(=O)O)cc(N)c2c1O	EPAC2 antag 50µM
c1ccc(Nc2nc(-c3ccc4c(c3)OCO4)nc3ccccc23)cc1	EPAC1 agonist 100µM
CC[C@H]1OC(=O)[C@H](C)[C@@H](O[C@H]2C[C@@](C)(OC)[C@@H](O)[C@H](C)O2)[C@H](C)[C@@H](O[C@@H]2O[C@H](C)C[C@H](N(C)C)[C@H]2O)[C@](C)(O)C[C@H](C)C(=NOCOCCOC)[C@H](C)[C@@H](O)[C@]1(C)O	none
COc1cc(-c2c(-c3ccc4c(c3)OCO4)noc2-c2ccsc2)ccc1F	EPAC2 antag inconclusive
COc1cc(CNc2nc(C)c(-c3ccn(C4Cc5ccccc5C4)n3)s2)cc2c1OCO2	EPAC1 agonist inconclusive
CCC(C)C(=O)OC1CC(C)C=C2C=CC(C)C(CCC3CC(O)CC(=O)O3)C21 (stereo not drawn)	none
CN(C)c1ccc(/C=C/c2ccnc3c(-c4ccccc4)cccc23)cc1	EPAC1 agonist inconclusive
CC(C)C[C@@H]1NC(=O)[C@H](CCCN)NC(=O)[C@H](C(C)C)NC(=O)[C@@H]2CCCN2C(=O)[C@@H](Cc2ccccc2)NC(=O)[C@H](CC(C)C)NC(=O)[C@H](CCCN)NC(=O)[C@H](C(C)C)NC(=O)[C@@H]2CCCN2C(=O)[C@@H](Cc2ccccc2)NC1=O	EPAC2 antag inconclusive
CCC(CN)CC(C)CCNCC(O)CNCC(C)CC(CC)CN (stereo not drawn)	none
COC(=O)c1c(OC)cc2c(c1C)Oc1c(Cl)c(O)c(Cl)c(C)c1C(=O)O2	EPAC2 antag 4.5µM
CN(C)CCC=C1c2ccccc2COc2ccccc21	none
CCC(Oc1ccccc1)C(=O)N[C@@H]1C(=O)N2[C@@H]1SC(C)(C)[C@@H]2C(=O)O (stereo partly drawn)	none
Cc1cc(C(=O)NCC2CCC3(CCN(Cc4ccc(-c5ccccc5)cc4)CC3)O2)n(C)n1 (stereo not drawn)	EPAC2 antag inconclusive
COc1ccc(SC[C@H](C)CN2CC[C@H](O)CCC2=O)cc1	none
Cc1c(N)nc([C@H](CC(N)=O)NC[C@H](N)C(N)=O)nc1C(=O)N[C@H](C(=O)N[C@H](C)[C@@H](O)[C@H](C)C(=O)N[C@H](C(=O)NCCc1nc(-c2nc(C(=O)NCCCCN=C(N)N)cs2)cs1)[C@@H](C)O)[C@@H](O[C@@H]1O[C@@H](CO)[C@@H](O)[C@H](O)[C@@H]1O[C@H]1O[C@H](CO)[C@@H](O)[C@H](OC(N)=O)[C@@H]1O)c1cnc[nH]1	none
COc1ccccc1N1CCN(c2nc(CNC(=O)c3cc(C)oc3C)nc3ccccc23)CC1	none
CC(C)=CCc1c(O)cc(C)oc1=O	none
